Drawing on PubChem BioAssay (Tox21), this text covers Potency and outcome for nine compounds.

Structures are written as SMILES. Records with an inconclusive call do not appear. Activity calls are given as the source filed them. Unless noted, calls follow the shape of the dose curve; as a rule, active = well fitted curve in the direction sought with a large enough effect in the repeat runs; inconclusive = weak or mixed curves; inactive = no such curve, though single readings can be large; an effect the other way counts as inactive or inconclusive.

A short description of experiment [1]: qHTS assay to identify small molecule antagonists of the glucocorticoid receptor (GR) signaling pathway - cell viability counter screen (AID 720693). Also: nearly all actives have a fitted effect of over 55% in size.
A short description of experiment [2]: qHTS assay for identifying genotoxic compounds that show differential cytotoxicity against isogenic chicken DT40 cell lines with known DNA damage response pathways - wild type cell line (AID 743012). Also: nearly all actives have a fitted effect of over 60% in size. Also: potency is read from the fitted curve at half-maximal effect. The method in brief:
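300 wt DT40 cells/well; cpd (DMSO) pintool-transferred after ~0.5 h at 37 C/5% CO2; 40 h incubation; CellTiter-Glo added, 30 min RT; luminescence read.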

Experiment [3] in a line: qHTS assay for identifying genotoxic compounds that show differential cytotoxicity against isogenic chicken DT40 cell lines with known DNA damage response pathways - Rev3 mutant cell line (AID 743014). Also: nearly all actives have a fitted effect of over 55% in size. Also: potency is read from the fitted curve at half-maximal effect.
A short description of experiment [4]: qHTS assay for identifying genotoxic compounds that show differential cytotoxicity against isogenic chicken DT40 cell lines with known DNA damage response pathways - Rad54/Ku70 mutant cell line (AID 743015). Also: nearly all actives have a fitted effect of over 60% in size. Also: potency is read from the fitted curve at half-maximal effect.
Experiment [5] is described as follows: qHTS assay to identify small molecule antagonists of the androgen receptor (AR) signaling pathway - cell viability counter screen (AID 743033; also: nearly all actives have a fitted effect of over 45% in size).
The nature of experiment [6]: qHTS assay to identify small molecule antagonists of the androgen receptor (AR) signaling pathway using the MDA cell line - cell viability counter screen (AID 743041; also: nearly all actives have a fitted effect of over 45% in size). The method in brief:
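Viability read by CellTiter-Fluor fluorescence in the same wells as the antagonist screen, added after 15.5 h of a 16 h, 37C exposure. Human breast carcinoma MDA-kb2 AR-luc cells, compounds co-dosed with agonist R1881.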

Experiment [7] is described as follows: qHTS assay to identify small molecule antagonists of the thyroid receptor (TR) signaling pathway - cell viability counter screen (AID 743064). Also: nearly all actives have a fitted effect of over 50% in size. Also: potency is read from the fitted curve at half-maximal effect. The method in brief:
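Plate GH3.TRE-Luc cells; incubate 4 h at 37 °C; add compound, then T3 to 1 nM final; incubate 23.5 h; add CellTiter-Fluor; incubate 30 min at 37 °C, 5% CO2; read fluorescence.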

Experiment [8] can be described thus: qHTS assay to identify small molecule antagonists of the thyroid receptor (TR) signaling pathway (AID 743065). Also: nearly all actives have a fitted effect of over 55% in size. Also: potency is read from the fitted curve at half-maximal effect. The method in brief: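 Antagonism measured as loss of luciferase signal in GH3 cells stably carrying a TRE-luciferase reporter, co-treated with compound and T3 (1 nM final) for 23.5 h at 37 C. Viability was read in the same well by CellTiter-Fluor.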

In experiment [9] the test system is thyroid hormone receptor (rat, GH3 cells). The experiment in a line: qHTS assay to identify small molecule agonists of the thyroid receptor (TR) signaling pathway (AID 743066; calls by dose curve).
In experiment [10] the target is Estrogen receptor (Homo sapiens) (UniProt P03372). The experiment in a line: qHTS assay to identify small molecule antagonists of the estrogen receptor alpha (ER-alpha) signaling pathway (AID 743069; active = well fitted curve in the direction sought with a large enough effect in the signal ratio in the repeat runs, not every such curve was filed as active; the % refers to the signal ratio). The method in brief: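 Antagonist mode: compounds in DMSO were co-added with 17beta-estradiol to ER-alpha-bla HEK293 cells (2% charcoal-stripped serum) and left 18 h at 37C. Reporter inhibition was measured as FRET fluorescence after 2 h LiveBLAzer substrate at room temperature.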
Chain of Estrogen receptor (Homo sapiens) (P03372 whole entry, looked up): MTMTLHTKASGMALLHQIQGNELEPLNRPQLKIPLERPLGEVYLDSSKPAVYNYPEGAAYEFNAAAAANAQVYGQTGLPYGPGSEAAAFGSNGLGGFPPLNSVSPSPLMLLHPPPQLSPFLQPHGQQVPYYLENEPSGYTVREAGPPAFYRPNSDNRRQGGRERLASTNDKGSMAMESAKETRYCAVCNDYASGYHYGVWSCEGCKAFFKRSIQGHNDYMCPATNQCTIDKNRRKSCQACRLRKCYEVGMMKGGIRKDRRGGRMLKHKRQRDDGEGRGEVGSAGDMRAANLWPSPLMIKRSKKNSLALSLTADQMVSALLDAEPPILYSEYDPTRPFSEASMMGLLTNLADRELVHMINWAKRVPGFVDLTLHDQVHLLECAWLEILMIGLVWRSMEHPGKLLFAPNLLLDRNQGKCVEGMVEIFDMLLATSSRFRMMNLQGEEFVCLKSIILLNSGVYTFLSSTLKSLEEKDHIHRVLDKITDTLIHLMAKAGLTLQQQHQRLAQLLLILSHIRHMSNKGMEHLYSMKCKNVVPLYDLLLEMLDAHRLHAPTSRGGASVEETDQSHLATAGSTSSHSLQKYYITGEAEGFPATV

Experiment [11] can be described thus: qHTS assay to identify small molecule antagonists of the estrogen receptor alpha (ER-alpha) signaling pathway - cell viability counter screen (AID 743074; calls by dose curve;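 also: HEK293 cells carrying ER-alpha-UAS-bla reporter stimulated with 17beta-estradiol; nearly all actives have a fitted effect of over 45% in size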).
Experiment [12] concerns the target Estrogen receptor (Homo sapiens) (UniProt P03372). Nature of the experiment: qHTS assay to identify small molecule agonists of the estrogen receptor alpha (ER-alpha) signaling pathway (AID 743075; calls by dose curve;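 also: HEK293 GripTite cells with ER-alpha and UAS-driven beta-lactamase reporter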).
Experiment [13] has the same target. Nature of the experiment: qHTS assay to identify small molecule agonists of the estrogen receptor alpha (ER-alpha) signaling pathway using the BG1 cell line (AID 743079). Also: nearly all actives have a fitted effect of over 20% in size.
Experiment [14] can be described thus: qHTS assay to identify small molecule antagonists of the estrogen receptor alpha (ER-alpha) signaling pathway using the BG1 cell line (AID 743080; calls by dose curve;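 also: BG1 cells stimulated with 17beta-estradiol alongside compound; series mostly up to about 70 µM; nearly all actives have a fitted effect of over 25% in size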). The method in brief: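 Quantitative HTS on the Tox21 10K library: BG1 cells with endogenous ER-alpha and ERE-luciferase reporter, 17beta-estradiol stimulation, 21.5 h compound exposure, luminescence endpoint with parallel fluorescence cytotoxicity counter-read.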

The nature of experiment [15]: qHTS assay to identify small molecule antagonists of the estrogen receptor alpha (ER-alpha) signaling pathway using the BG1 cell line - cell viability counter screen (AID 743081).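 Also: compound given together with 17beta-estradiol as the ER stimulus; series mostly up to about 70 µM; nearly all actives have a fitted effect of over 45% in size.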
A further experiment has as its target Aromatase (Homo sapiens) (UniProt P11511). Nature of the experiment: qHTS assay to identify aromatase inhibitors (AID 743083). Also: series mostly up to about 70 µM; nearly all actives have a fitted effect of over 55% in size.
Experiment [16] has as its target Androgen receptor (Homo sapiens) (UniProt P10275). Nature of the experiment: qHTS assay to identify small molecule agonists of the androgen receptor (AR) signaling pathway using the MDA cell line (AID 743040; also: nearly all actives have a fitted effect of over 20% in size). The method in brief: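 Luciferase agonist assay: 16 h compound exposure at 37C without CO2 in MDA-kb2 AR-luc cells, whose MMTV promoter responds to both AR and GR. Luminescence measured after 30 min room-temperature incubation with ONE-Glo.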

The target is the same in experiment [17]. Nature of the experiment: qHTS assay to identify small molecule antagonists of the androgen receptor (AR) signaling pathway using the MDA cell line (AID 743042; also: nearly all actives have a fitted effect of over 55% in size). The method in brief:
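Antagonist mode: compounds plus R1881 agonist added to MDA-kb2 AR-luc cells, incubated 16 h at 37C. Luciferase reporter luminescence quantified, with multiplexed CellTiter-Fluor readout for cell viability.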

The target is the same in experiment [18]. Nature of the experiment: qHTS assay to identify small molecule antagonists of the androgen receptor (AR) signaling pathway (AID 743035; active = well fitted inhibition curve with a large enough effect in the signal ratio in the repeat runs, not every such curve was filed as active; the % refers to the signal ratio). The method in brief:
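In this cell-based reporter screen, compounds were tested in concentration series against R1881-activated HEK293 cells expressing beta-lactamase under UAS control; after 16 h at 37C, FRET substrate was added and fluorescence read 2 h later.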

For experiment [19] the target is unchanged. The experiment in a line: qHTS assay to identify small molecule agonists of the androgen receptor (AR) signaling pathway (AID 743036; active = well fitted activation curve with a large enough effect in the signal ratio in the repeat runs, with a control signal flat, not every such curve was filed as active; the % refers to the signal ratio). The method in brief:
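Reporter line: GeneBLAzer AR-UAS-bla-GripTite (HEK293). Steps: plate cells, 4 h rest, add compounds, 16 h at 37C, add LiveBLAzer B/G substrate, 2 h at RT, read fluorescence.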

Chain of Aromatase (Homo sapiens) (P11511 whole entry, looked up): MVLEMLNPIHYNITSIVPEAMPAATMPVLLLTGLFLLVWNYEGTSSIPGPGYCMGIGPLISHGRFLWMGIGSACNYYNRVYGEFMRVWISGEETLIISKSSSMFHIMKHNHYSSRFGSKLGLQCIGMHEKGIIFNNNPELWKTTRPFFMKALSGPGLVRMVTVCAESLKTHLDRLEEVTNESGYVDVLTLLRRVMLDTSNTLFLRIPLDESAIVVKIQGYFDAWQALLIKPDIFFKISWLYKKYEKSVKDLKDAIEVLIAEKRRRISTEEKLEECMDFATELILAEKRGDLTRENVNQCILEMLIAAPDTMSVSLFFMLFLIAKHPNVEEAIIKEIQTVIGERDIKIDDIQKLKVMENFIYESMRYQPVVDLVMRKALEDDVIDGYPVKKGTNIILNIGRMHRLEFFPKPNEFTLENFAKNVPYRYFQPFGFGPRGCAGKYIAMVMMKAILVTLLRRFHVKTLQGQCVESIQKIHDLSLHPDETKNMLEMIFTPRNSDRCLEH
Chain of Androgen receptor (Homo sapiens) (P10275 whole entry, looked up): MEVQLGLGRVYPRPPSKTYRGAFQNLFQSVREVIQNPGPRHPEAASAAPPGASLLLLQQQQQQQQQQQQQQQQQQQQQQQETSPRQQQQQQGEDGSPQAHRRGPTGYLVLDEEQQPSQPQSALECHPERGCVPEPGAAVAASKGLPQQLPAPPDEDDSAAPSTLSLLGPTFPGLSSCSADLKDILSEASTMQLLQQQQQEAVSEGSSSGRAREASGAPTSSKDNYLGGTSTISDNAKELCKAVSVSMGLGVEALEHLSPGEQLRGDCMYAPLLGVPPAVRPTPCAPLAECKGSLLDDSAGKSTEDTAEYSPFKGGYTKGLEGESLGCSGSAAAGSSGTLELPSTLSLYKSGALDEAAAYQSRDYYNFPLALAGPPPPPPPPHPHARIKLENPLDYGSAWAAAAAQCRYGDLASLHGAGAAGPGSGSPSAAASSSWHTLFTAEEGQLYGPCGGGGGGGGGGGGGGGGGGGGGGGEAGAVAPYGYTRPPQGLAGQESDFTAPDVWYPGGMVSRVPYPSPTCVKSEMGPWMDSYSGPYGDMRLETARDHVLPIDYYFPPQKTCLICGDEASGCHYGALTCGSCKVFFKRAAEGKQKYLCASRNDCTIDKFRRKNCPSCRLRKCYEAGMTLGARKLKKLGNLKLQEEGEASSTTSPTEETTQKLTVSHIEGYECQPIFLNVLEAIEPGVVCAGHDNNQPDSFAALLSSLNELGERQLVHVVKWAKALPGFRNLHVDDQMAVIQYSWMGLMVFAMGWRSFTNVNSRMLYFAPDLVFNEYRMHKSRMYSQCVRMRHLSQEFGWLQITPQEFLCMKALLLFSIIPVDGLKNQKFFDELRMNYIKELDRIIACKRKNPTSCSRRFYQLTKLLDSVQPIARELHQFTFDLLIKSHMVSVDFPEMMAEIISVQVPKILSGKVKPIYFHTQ

As for `CCCCCCC#N`, the Potency result in experiment [1], in experiment [2], in [3], in experiment [4], in experiment [5] and in experiment [6] was “inactive” throughout. The Potency entry in [7], in [8], in experiment [9], in experiment [10], in experiment [11] and in experiment [12] was “inactive” each time. Further, the Potency entry (in experiment [13]; in experiment [14]; in experiment [15]; in the experiment with Aromatase (Homo sapiens)) was “inactive” throughout.

On to `O=[N+]([O-])c1ccccc1CCl`, for which the Potency entry in [1], in [2], in [3], in experiment [4], in experiment [5] and in experiment [6] was “inactive” throughout. Moreover, the Potency result in [7], in [8], in [9], in [10], in [11] and in experiment [12] was “inactive” each time. For the same compound, the Potency result (in experiment [13]; in [15]; with Aromatase (Homo sapiens)) was “inactive” throughout.

`COP(=S)(OC)Oc1cc(Cl)c(I)cc1Cl`: the Potency result in experiment [1], in [2], in experiment [3], in experiment [4], in experiment [5] and in experiment [16] was “inactive” each time. Besides, the Potency entry in experiment [6], in experiment [17], in [7], in experiment [9], in experiment [11] and in experiment [15] was “inactive” each time. The Potency entry with Aromatase (Homo sapiens) is “inactive”.

`CCOP(O)OCC`: the Potency result in experiment [1], in [2], in experiment [3], in experiment [4], in experiment [5] and in experiment [6] was “inactive” each time. Moreover, the Potency entry (in [7]; in experiment [8]; in experiment [9]; in [15]; with Aromatase (Homo sapiens)) was “inactive” each time.

For the compound `O=Cc1ccc2c(c1)OCO2`, the Potency result in [1], in experiment [2], in experiment [3], in experiment [4], in experiment [5] and in experiment [6] was “inactive” in each case. In addition, the Potency result (in experiment [7]; in experiment [8]; in [9]; in [11]; in [15]; in the experiment with Aromatase (Homo sapiens)) was “inactive” each time.

Take `CCC(Br)(CC)C(=O)NC(N)=O`: the Potency result in experiment [1], in experiment [2], in experiment [4], in experiment [5], in [6] and in experiment [7] was “inactive” in each case. The Potency entry (in experiment [8]; in experiment [9]; in experiment [11]; in experiment [15]; with Aromatase (Homo sapiens)) was “inactive” throughout. For the same compound, the Potency in [3] was 54.5 µM (active).

Turning to `CCCCN(N=O)C(=N)N[N+](=O)[O-]`, the Potency entry in experiment [1], in experiment [5], in experiment [18], in experiment [16], in experiment [6] and in experiment [9] was “inactive” in each case. Moreover, the Potency result in experiment [11] and in [15] was “inactive” each time. The Potency in [2] was 17.6 µM (active); in experiment [3] it was 1.57 µM (active); in [4], 2.79 µM (active); in [7] it was 62.4 µM (active); in experiment [8], 49.6 µM (active). Moreover, in [19], the outcome was inactive.

Turning to `CCBr`, the Potency result in experiment [1], in experiment [2], in experiment [3], in experiment [4], in [5] and in [6] was “inactive” throughout. The Potency result in experiment [7], in experiment [8], in experiment [9], in [10], in [11] and in experiment [12] was “inactive” each time. The Potency result (in experiment [13]; in experiment [14]; in experiment [15]; with Aromatase (Homo sapiens)) was “inactive” each time.

As to `CCCN(CCCl)c1c([N+](=O)[O-])cc(C(F)(F)F)cc1[N+](=O)[O-]`, the Potency result in experiment [1], in experiment [2], in [3], in experiment [4], in experiment [5] and in [6] was “inactive” in each case. In addition, the Potency result in [7], in experiment [8], in experiment [9], in [10], in [11] and in experiment [12] was “inactive” in each case. Also, the Potency entry (in experiment [13]; in [14]; in experiment [15]; with Aromatase (Homo sapiens)) was “inactive” each time.
